Compounds with a hit are over-represented: about 0.52% of the library has one in this group of screens.
Vif-APOBEC3G blk: blocks the Vif interaction with human APOBEC3G | Q9HC16 | HeLa A3G-eYFP + Vif (tagged APOBEC3G with the HIV-1 protein that degrades it), YFP fluorescence, overnight | Potency, µM (series often up to 46.1 µM), for the others: at the top dose activity, negative = active, hits mostly inhibitors | 410,000 compounds, 0.076% hits; further: on the % scale 0 is the no-effect control and ±100 the full control effect; nearly all actives have a fitted effect of over 60% in size
Target sequence (Q9HC16 whole entry, looked up): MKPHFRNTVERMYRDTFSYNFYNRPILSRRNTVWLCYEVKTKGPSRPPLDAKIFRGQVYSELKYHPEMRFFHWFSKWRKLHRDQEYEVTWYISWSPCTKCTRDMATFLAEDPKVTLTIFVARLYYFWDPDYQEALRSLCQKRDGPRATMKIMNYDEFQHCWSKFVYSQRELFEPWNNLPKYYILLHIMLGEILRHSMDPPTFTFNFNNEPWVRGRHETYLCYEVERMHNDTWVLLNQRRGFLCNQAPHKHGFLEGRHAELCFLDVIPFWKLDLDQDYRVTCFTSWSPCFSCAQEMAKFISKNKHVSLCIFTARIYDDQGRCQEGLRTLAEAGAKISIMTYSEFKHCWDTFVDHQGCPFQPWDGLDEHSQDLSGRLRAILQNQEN
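HeLa cells stably expressing Vif and C-terminally eYFP-tagged A3G, seeded overnight at 37 deg C, then exposed to compound by pintool overnight at 37 deg C. Rise in yellow fluorescence (Ex 488/Em 500-530, Acumen) marks blocked Vif-driven A3G degradation.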
Epigenetic derep: epigenetic control regulation, reporter derepression. murine LDR cells, GFP reporter derepression, 30 h. 280,000 compounds, 0.2% hits. Potency, µM (titrated, usually from 53.9 µM), for the others: at the highest dose GFP activation, hits mostly activators; further: % of control where 0% means no effect; nearly all actives have a fitted effect of over 60% in size
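Murine LDR cells bearing a silenced CMV-driven GFP reporter were exposed to compound for 30 h at 37 C. After PBS washes, GFP-positive cells (20-120 um objects) counted by laser-scanning microplate cytometry.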
Vif-APOBEC3F blk: blocks the Vif interaction with APOBEC3F; HeLa A3F-eYFP + Vif (tagged APOBEC3F with the HIV-1 protein that degrades it), YFP fluorescence increase; Potency, µM (highest dose often 46.1 µM), inactives show at the highest dose activity, negative = active; 390,000 compounds, 0.2% hits; AID 602313; further: % of control where 0% means no effect; nearly all actives have a fitted effect of over 65% in size
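Fluorescence increase (Ex 488/Em 500-530) after overnight compound treatment at 37 deg C flags inhibition of Vif-driven A3F-eYFP loss in stable HeLa A3F-eYFP/Vif cells seeded overnight beforehand.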
PINK1 expr mod: changes PINK1 expression; PINK1 immunofluorescence, high-content cytometry, 24 h; Potency, µM (doses to about 76.6 µM), without a hit: top-dose activation (PINK1 increase), hits mostly activators; 410,000 compounds, 0.2% hits; active means well fitted activation curve with a large enough effect; inconclusive means small, poorly fitted or top-dose-only effect; cell line not stated here; further: % of control where 0% means no effect; nearly all actives have a fitted effect of over 65% in size
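Cells are seeded, rested 12 hours, then given compound at five concentrations or DMSO for 24 hours. After fixation, blocking and antibody staining, PINK1 amount and mitochondrial localization are scored; CCCP serves as control.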
Active calls of the source: *; i = inactive; ? = inconclusive; · = not tested or not shown. Unless noted, the call rests on the fitted dose curve; in most records, active means well fitted curve in the direction sought with a large enough effect; inconclusive means small, poorly fitted or top-dose-only effect, or another doubt; inactive means no such curve, though single readings can be large; an effect the other way counts as inactive or inconclusive. Potency means the concentration at half of the fitted maximal effect.

SMILES	Vif-APOBEC3G blk	Epigenetic derep	Vif-APOBEC3F blk	PINK1 expr mod
COc1ccc(-c2cn3c(C)c(C(=O)Nc4cc(NC(C)=O)ccc4OC)sc3n2)cc1	-28%	3%	-10%	10µM*
COc1cc(C2C3CN(C)CC=C3C(C#N)=C(N)C2(C#N)C#N)ccc1OC(C)C (stereo unspecified)	-1%	-1%	-1%	40µM*
COc1ccc2[nH]c3c(c2c1)CCNC3c1ccc([N+](=O)[O-])o1 (stereo unspecified)	?	·	25µM*	14%
CN1/C(=C\C=N\O)C(C)(C)c2ccccc21	-11%	2%	1%	-1%
O=C(NC1CCN(Cc2ccccc2)C1)c1cnn(-c2ncc3c(n2)-c2ccccc2CC3)c1C1CC1 (stereo unspecified)	·	·	·	1%
COc1cc2c(cc1OC)C1=CC(=O)C(=O)N1C(C)(C)C2	7.1µM*	1%	?	3%
Cn1cccc1/C=C1\SC(=O)N(c2ccc(O)cc2)C1=O	?	?	25µM*	10%
C=C(C(=O)c1ccccc1)C(c1ccccc1)C(C)C(=O)c1ccccc1 (stereo unspecified)	-28%	0%	-13%	-1%
COc1ccc(OC)c(CN2CCCC(c3nc(-c4ccncc4)ncc3-c3ccccc3C)C2)c1 (stereo unspecified)	·	·	·	1%
CCCCCCCCCN(CCCCCCCCC)c1ccc(/C=C/c2ccnc3ccccc23)cc1	1%	·	·	1%
CCN=C1S/C(=C\c2ccc(N3CCOCC3)cc2C)C(=O)N1CC	?	0%	?	15%
c1ccc(-c2n[nH]c(-c3ccccn3)n2)cc1	-7%	22µM*	7%	-1%
Fc1ccc(C2=NN(c3ccccc3)C(c3ccco3)C2)cc1 (stereo unspecified)	-5%	-1%	-2%	15%
CC(C)c1c(C(=O)NC(c2cccnc2)C(F)(F)F)cnn1-c1nccc(-c2cccs2)n1 (stereo unspecified)	·	·	·	-1%
COc1ccccc1NS(=O)(=O)c1cc([N+](=O)[O-])ccc1N/N=C/c1sc(N2CCOCC2)nc1-c1ccccc1	?	2.8µM*	?	-1%
CCOC(=O)c1ccc2c(c1)nc(SCC(=O)c1ccco1)n2CC	1%	-6%	-12%	-1%
COCCNC(=O)c1cn(C2CCN(C3CCCC3)CC2)nn1	·	·	·	0%
Cc1cccc2nc(CNC(=O)CN3Cc4cc(Cl)ccc4OC(C)C3)cn12 (stereo unspecified)	·	·	·	0%
COc1ccc2c(c1OC)C(=O)N(c1cccc(C)c1)C2	1%	1%	-3%	0%
CCOC(=O)c1c(NC(=O)CC2Nc3ccccc3NC2=O)sc(C)c1C (stereo unspecified)	0%	?	?	13µM*
CN(C)c1ccc(/C=C/c2ccnc3ccccc23)cc1	11µM*	·	·	8%
COc1ccccc1-c1cc2c(c(OC)c1)OCCN(C(=O)Cn1nc(-c3ccccc3)c3ccccc3c1=O)C2	·	·	·	0%
O=C(N/N=C/c1ccc([N+](=O)[O-])o1)C(O)c1ccccc1 (stereo unspecified)	-21%	0%	1%	45µM*
Cc1cc(NC(=O)CSc2nc3c(C)cccc3cc2C#N)no1	?	·	11µM*	?
Nc1ncnc2c1ncn2[C@@H]1O[C@H](CNCc2ccc(OCC(=O)Nc3ccccn3)cc2)[C@@H](O)[C@H]1O	-4%	·	5%	-1%
SMILES	Vif-APOBEC3G blk	Epigenetic derep	Vif-APOBEC3F blk	PINK1 expr mod
CC1=CC(C)(C)Nc2ccc(OC(=O)CCN3C(=O)c4ccccc4C3=O)cc21	11µM*	?	?	-1%
COc1ccc(CNC(=O)c2c(Nc3ccccc3C)sc(C(=O)c3ccccc3)c2N)cc1	-9%	0%	1%	?
CC(=O)Nc1sc2c(c1-c1nc3ccccc3s1)CN(C(C)C)CC2	13µM*	·	10µM*	-1%
Cc1ccc(C)c(C(C)NC(=S)NCc2ccc(F)cc2)c1 (stereo unspecified)	-1%	·	11µM*	?
CN(/N=C/c1ccc(N(C)C)cc1)C1=NS(=O)(=O)c2ccccc21	4.5µM*	·	i	?
CC(C)(C)c1ccc(Oc2nc3ccccn3c(=O)c2/C=C(\C#N)c2nc3ccccc3[nH]2)cc1	-5%	25µM*	?	28µM*
CN1C(=CC=C2C=C(I)C(=O)C(I)=C2)C(C)(C)c2ccccc21	-2%	0%	-8%	5%
CCN1C(=S)SC(=O)C1=C1C=C(C)N(Cc2ccco2)C(C)=C1	11µM*	-1%	?	0%
CCOC(=O)N1CCN(C(=O)CCCCCn2c(=S)[nH]c3cc4c(cc3c2=O)OCO4)CC1	2%	-6%	0%	3%
COc1ccc(Cl)cc1N1C(=O)[C@@H]2C[C@H]1CN2Cc1nc2ccccc2nc1C	·	·	·	1%
COc1ccccc1Oc1ccc(NC(=O)c2ccc(Cl)cc2)cc1	3%	2%	2%	6%
Nc1c(N(CCC2=CCCCC2)C(=O)c2ccc([N+](=O)[O-])o2)c(=O)[nH]c(=O)n1Cc1ccccc1	-16%	·	22µM*	6%
Cc1ccc(N/C=C2/Sc3ccccc3NC2=O)cc1	?	?	?	40µM*
COC1=C(Br)C(=O)c2ncccc2C1=O	-18%	·	11µM*	-1%
CCCCCCSc1ccc(-c2nc3cc(C)ccn3c2NC2CCCCC2)cc1	-5%	·	?	18µM*
COc1cccc(/C=N/Nc2snc(SC)c2C#N)c1O	-2%	-1%	1%	13µM*
COC(=O)[C@@H]1CCCN1C(=O)c1cnn(-c2nccc(-c3cc(C)sc3C)n2)c1C1CC1	·	·	·	-1%
CCOc1ccc(CNC(=O)c2ccccc2NC(=O)c2nsc3ccccc23)cc1	-11%	9%	7.9µM*	1%
NC(=S)N/N=C/c1ccccc1OC(=O)/C=C/c1ccccc1	0%	·	11µM*	0%
O=c1oc2c3c4c(cc2c(C(F)(F)F)c1CCN1CCOCC1)CCCN4CCC3	?	?	7.9µM*	22%
O=c1[nH]c2ccccc2n2c(=S)[nH]nc12	5%	0%	22µM*	1%

Screening results (PubChem)
